# Experimental data published in ChEMBL document CHEMBL4513216, “Probing the Open Global Health Chemical Diversity Library for Multistage-Active Starting Points for Next-Generation Antimalarials” (ACS Infect Dis, 2020).
# Hit rate of the full screen: of about 69,000 compounds, about 8,600 (12%) showed an effect of 50% or more. This excerpt belongs to a sample that is enriched for strong results.
# Tested on: Plasmodium berghei
# Assay: Screen against P. berghei liver stage (PbLuc), transformed with Luciferase, at 10uM
# Assay type: functional, HepG2
# Details: tested at 10 uM
row,Compound,INHIBITION
1,CC(C)CN1CCC2(C1)CN(c1ncccn1)C2,5.12%
2,O=C(COc1ccccc1F)NCCC(O)c1ccoc1 (stereo not given),-16.9%
3,Cn1c(=O)[nH]c(=O)c2c1nc1n2CC(c2ccc(Br)cc2)O1 (stereo not given),1.985%
4,COCc1n[nH]c2c1CN(Cc1cccs1)C2,64.5%
5,O=C(c1ccncc1)N1CCCC2(CCN(c3cccnc3)C2=O)C1 (stereo not given),-7.7%
6,Cc1cc(C(=O)N[C@H]2Cc3ccccc3[C@@H]2N)c(=O)[nH]c1C,21.5%
7,CCC(=O)Nc1ccc(F)cc1OC,27.6%
8,CCSc1ncc(CN2CCN(c3nc(C)cnc3C)CC2)cn1,-50.8%
9,Cc1ccc(-c2cc(C3=NC(=CN4CCN(C)CC4)NO3)[nH]n2)s1,39.6%
10,CNC(=O)CN1CCCC12CCN(C(=O)c1ccoc1)CC2,56.8%
11,c1cc(-c2nnc([C@H]3CCN(C4CCCCC4)C3)o2)ccn1,-5.77%
12,CC(=O)NCCNC(=O)CN1CCCCC1Cn1cncn1 (stereo not given),-15.5%
13,O=C(O)C1(n2ccc(-c3ccco3)n2)CCN(Cc2cccs2)CC1,43.4%
14,Cc1nccn1-c1ccc(CNC(=O)c2ccc[nH]2)cn1,10.5%
15,O=S1(=O)C[C@@H]2[C@H](C1)N(Cc1ncc[nH]1)CCN2CCCc1ccccc1,34.275%
16,COCCNc1cc(-c2cccc(C(=O)O)c2C)c2cc[nH]c2n1,58.5%
17,Fc1cccc(N2CCCC3(CN(Cc4nccs4)CCO3)C2)c1 (stereo not given),88.2%
18,CN(CCC#N)C(=O)CCOc1cccc(F)c1,-13.4%
19,CCN1CCN(C(=O)c2ccc3c(c2)NC(=O)CN3)[C@H]2CS(=O)(=O)C[C@H]21,73%
20,Cc1n[nH]c2ncc(CNC3CCN(Cc4ccccn4)CC3)cc12,-20.6%
21,NC(=O)COc1ccc(CNCc2ccc(F)cc2)cc1,9.52%
22,CN(CC1CCN(c2ccccc2)C1)c1ccc(Cn2ccnc2)cn1 (stereo not given),74.9%
23,CCc1cc(NC(=O)c2cccc(OCC(F)(F)F)n2)[nH]n1,-20.8%
24,Cc1c(C(=O)N[C@H]2CN(CCS(C)(=O)=O)C[C@@H]2C2CC2)cnn1C,29%
25,O=C(O)c1cccnc1N1CCN(Cc2ccc(F)cc2)C(CCO)C1 (stereo not given),68.6%
26,COc1cc(-c2ccc(F)c3c2OC(CN)C3)cc(OC)c1OC (stereo not given),31.9%
27,O=C1CCC2(CCCN(c3ncc(F)cn3)CC2)N1CC1CC1 (stereo not given),-57.6%
28,Cc1ccc(-c2nc(CNCCn3cccn3)cs2)o1,10.8%
29,CC(C)Cn1cc2nc(N3CCCC(C)C3)[nH]cc-2c1=O (stereo not given),-40.4%
30,Cc1n[nH]c(C)c1-c1cnc(CC2CCCN(S(C)(=O)=O)C2)cn1 (stereo not given),-38.2%
